Bioassay records: PubChem, Broad Institute
DUX4 inh: DUX4-mediated transcription inhibition; 293T-iDUX4 ZSCAN4-Gaussia luciferase reporter, 24 h; hits give low values; activity change, negative = inhibition, % (test concentration not listed); 37,000 compounds, 0.8% hits; AID 1224904;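 active = mean inhibition of at least 10% in the main channel, exceeding the control channel by a set limit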;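 also: 0% = median of neutral control wells and -100% = median of positive control wells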
Starred values were filed as active, the others as inactive; ! = not active in a repeat. Shown is part of a subset that was picked to be rich in hits.

SMILES | DUX4 inh
O=S(=O)(c1ccccc1)N1CCCCN2[C@@H](CO)[C@@H](c3ccc(C#CC4CCCC4)cc3)[C@@H]2C1 | 13
COCC#Cc1ccc2c(c1)O[C@@H](CN(C)Cc1ccccc1F)[C@H](C)CN([C@H](C)CO)S2(=O)=O | -1
C[C@H](CO)N1C[C@H](C)[C@H](CN(C)Cc2ccccc2C(F)(F)F)OCc2ccccc2-c2c(n(C)c3ccccc23)C1=O | -59*
O=C(CN1CCOCC1)N1CCCCN2[C@H](C1)[C@@H](c1ccc(/C=C/c3ccccc3)cc1)[C@@H]2CO | -7
O=C(c1ccccn1)N1CC2(C1)[C@H](c1ccccc1)[C@H](CO)N2C(=O)C1CCC1 | 6
O=C(C[C@H]1C[C@H]2c3cc(NC(=O)Nc4ccc(C(F)(F)F)cc4)ccc3O[C@H]2[C@@H](CO)O1)NCc1ccc(Cl)cc1 | -4
Cc1ccccc1-c1ccc([C@H]2[C@H]3CN(S(C)(=O)=O)CCCCN3[C@H]2CO)cc1 | -6
CCCNC(=O)N1CC2(C1)CN(C(=O)NC(C)C)[C@H](CO)c1c2c2ccc(OC)cc2n1C | 9
O=C(Nc1cccc(F)c1)N1C[C@@H]2N[C@H](C1)C2c1ccc(-c2ccc(F)cc2)cc1 (stereo partly drawn) | 9
COc1ccc2c3c(n(C)c2c1)[C@H](CO)N(CC1CC1)CC31CN(Cc2ccc(F)cc2)C1 | -3
CCC(=O)N1CCCCN2[C@@H](CO)[C@H](c3ccc(/C=C/c4ccccc4)cc3)[C@@H]2C1 | -16*
CN1c2ccc(-c3ccccc3F)cc2[C@H]2[C@H](CCN2S(=O)(=O)c2ccccc2)[C@@H]1CO | 12
CCCC(=O)N1CC2(C1)CN(C(C)=O)[C@H](CO)c1c2c2ccc(OC)cc2n1C | 14
CCCC(=O)N1CC2(CN(C(C)=O)C2)c2c(n(C)c3cc(OC)ccc23)[C@H]1CO | -6
C[C@H]1CN([C@@H](C)CO)C(=O)c2c(c3ccccc3n2C)-c2ccccc2CO[C@@H]1CN(C)Cc1ccc(C(=O)O)cc1 | 16
O=C(C[C@@H]1C[C@@H]2c3cc(NC(=O)Nc4ccc(C(F)(F)F)cc4)ccc3O[C@@H]2[C@@H](CO)O1)NCC1CC1 | -4
CCCNC(=O)N1[C@@H]2c3ccc(-c4cccc(OC)c4)c(=O)n3C[C@H]1[C@H](CO)[C@H]2C(=O)NC1CCC1 | -3
CNC[C@H]1OCCCC[C@H](C)Oc2ccc(NS(=O)(=O)c3cn(C)cn3)cc2C(=O)N([C@H](C)CO)C[C@@H]1C | 2
OC[C@@H]1Nc2ccc(C#Cc3cccc(F)c3)cc2[C@H]2NCC[C@@H]12 | 7
O=C1CNC[C@@H]2[C@@H](c3ccc(C#Cc4cccnc4)cc3)[C@@H](CO)N12 | -20*
CCC(=O)Nc1ccc2c(c1)OC[C@H](C)N(C(=O)C1CC1)C[C@@H](C)[C@H](OC)CN(C)C2=O | 4
C[C@@H]1CN([C@H](C)CO)C(=O)c2c(c3ccccc3n2C)-c2ccccc2CO[C@H]1CN(C)C | 4
CN(C)CC#Cc1ccc([C@@H]2[C@H](CO)N3CCCCN(C(=O)Nc4cc(F)ccc4F)C[C@@H]23)cc1 | 20
C[C@@H]1CCCCO[C@@H](CN(C)S(=O)(=O)c2ccc(Cl)cc2)[C@H](C)CN([C@H](C)CO)C(=O)c2cc(NC(=O)CCCN(C)C)ccc2O1 | 2
COc1ccc(C#Cc2cnc3c(c2)C(=O)N([C@@H](C)CO)C[C@@H](C)[C@@H](CN(C)CC2CC2)O3)cc1 | -3
SMILES | DUX4 inh
COc1ccccc1CNC(=O)C[C@H]1C[C@H]2c3cc(NC(=O)CN(C)C)ccc3O[C@H]2[C@H](CO)O1 | 2
O=C(C[C@@H]1CC[C@@H]2[C@H](COC[C@@H](O)CN2C(=O)c2cccnc2)O1)Nc1ccc(-c2ccccc2)cc1 | 16
COc1ccc2c3c(n(C)c2c1)[C@@H](CO)N(C(C)=O)CC31CN(C(=O)NC(C)C)C1 | 10
Cc1cccc(S(=O)(=O)N2CCCCN3[C@@H](CO)[C@H](c4ccc(C#C[C@@H](C)O)cc4)[C@@H]3C2)c1 | -26*
COc1ccc([C@H]2CC=CC[C@H](C)Oc3ccccc3C(=O)N(C)[C@H](C)C(=O)N2)c(OC)c1 (mixture of isomers) | -3
c1ccc(-c2ccc(C3[C@H]4CNC[C@@H]3N4Cc3nccs3)cc2)cc1 (stereo partly drawn) | 9
C[C@H]1CN([C@@H](C)CO)C(=O)c2c(c3ccccc3n2C)-c2ccccc2CO[C@H]1CN(C)S(C)(=O)=O | 2
Cc1cccc(-c2ccc([C@H]3[C@@H](CO)N4C(=O)CN(C(=O)c5cnccn5)C[C@@H]34)cc2)c1 | 11
COCCNC(=O)C[C@H]1C[C@@H]2c3cc(NC(=O)c4cccnc4)ccc3O[C@@H]2[C@@H](CO)O1 | 2
N#Cc1cccc(-c2ccc(C3[C@@H]4CN(C(=O)c5cccnc5)C[C@H]3N4)cc2)c1 (stereo partly drawn) | -4
O=C(c1ccncc1)N1C[C@@H]2[C@H](c3ccccc31)[C@@H](CO)N2C(=O)Nc1ccc(F)cc1 | -3
CNC[C@H]1OCCCC[C@H](C)Oc2ccc(NC(=O)Nc3c(C)noc3C)cc2C(=O)N([C@@H](C)CO)C[C@@H]1C | 3
OC[C@@H]1[C@@H](c2ccc(C#Cc3ccccc3)cc2)[C@H]2CN(Cc3cncnc3)CCCCN12 | -4
C[C@H]1CN([C@@H](C)CO)C(=O)c2c(c3ccccc3n2C)-c2ccccc2CO[C@H]1CN(C)S(=O)(=O)CC(F)(F)F | -10
Cc1cccc(-c2ccc([C@H]3[C@H]4CN(CCC(F)(F)F)CCCCN4[C@H]3CO)cc2)c1 | -49*
O=C(Nc1ccccc1F)N1C[C@@H]2[C@H](c3ccccc31)[C@H](CO)N2C(=O)Cc1ccccc1 | 1
O=C(c1cccc(F)c1)N1CCCCN2[C@H](C1)[C@H](c1ccc(/C=C/c3ccccc3)cc1)[C@@H]2CO | -9
COc1cccc(S(=O)(=O)N2CCCCN3[C@@H](CO)[C@@H](c4ccc(C#CC5CC5)cc4)[C@@H]3C2)c1 | 6
C[C@H](NC(=O)C[C@H]1CC[C@@H](NC(=O)Cc2ccccn2)[C@H](CO)O1)c1ccccc1 | -5
O=C(C[C@@H]1C[C@H]2c3cc(NC(=O)Nc4ccc(C(F)(F)F)cc4)ccc3O[C@H]2[C@H](CO)O1)NCc1ccc2c(c1)OCO2 | -47*
C[C@@H]1CN([C@@H](C)CO)C(=O)CCCn2nncc2CO[C@H]1CN(C)Cc1ccc(C(=O)Nc2ccccc2N)cc1 | -25*
